According to PubChem BioAssay (NCATS):
Results filed as inconclusive are left out. Active and inactive are the calls of the source. The call rests on the fitted dose curve; in most records, active means well fitted inhibition curve with a large enough effect; inconclusive means small, poorly fitted or top-dose-only effect; inactive means flat fitted curve, though single readings scatter.

Biological target: Calcium and integrin-binding protein 1 (Homo sapiens) (UniProt Q99828)
Test: Primary qHTS for Identification of Calcium Integrin Binding Protein 1 (CIB1) Competitor (AID 1508620);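 further: GST tagged CIB1 binding a fluorescein labelled alphaIIb integrin peptide tracer; top concentration of the series differs between compounds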
Settings: CIB1-GST / FITC-alphaIIb peptide fluorescence polarization; series mostly up to 114 µM; activity change, negative = inhibition: at the top concentration
Method in brief: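 Fluorescence polarization competition: CIB1-GST (1 uM final) preincubated with compound 15 min at room temperature, then FITC-labeled alphaIIb peptide (100 nM final) added for another 15 min. Polarization read at Ex 480/Em 540.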
On the % scale 0 is the no-effect control and ±100 the full control effect.

Sequence of Calcium and integrin-binding protein 1 (Homo sapiens) (Q99828 whole entry, looked up): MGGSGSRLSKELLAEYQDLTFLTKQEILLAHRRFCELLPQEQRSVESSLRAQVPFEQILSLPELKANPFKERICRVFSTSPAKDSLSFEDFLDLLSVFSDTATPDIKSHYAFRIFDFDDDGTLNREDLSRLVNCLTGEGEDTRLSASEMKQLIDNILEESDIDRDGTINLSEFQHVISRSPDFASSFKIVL

SMILES | activity change, negative = inhibition
CN1CCN(c2cccc(Nc3nn4c(=O)c5ccc(C(F)(F)F)cc5nc4s3)c2)CC1 | -9.81% (inactive)
Cc1ccc(OCCn2c(CCNC(=O)Cc3ccc(F)cc3F)nc3ccccc32)cc1 | 17.2% (inactive)
O=C(O)c1ccc(-c2ccc3ncnc(NCCc4cnc[nH]4)c3c2)o1 | -11.9% (inactive)
Cc1ccc(-c2ccc(=O)n(CC(=O)NCCc3ccc(O)cc3)n2)cc1 | 0.617% (inactive)
COCCN1C(=O)c2ccccc2NC1c1ccc(OC)c(COc2c(C)cc(NC(C)=O)cc2C)c1 (configuration not stated) | 3.02% (inactive)
O=C(c1cccs1)c1nonc1C(=O)c1cccs1 | -1.44% (inactive)
NC(=O)C1CCN(c2nc(-c3ccc(OC(F)(F)F)cc3)cs2)CC1 | 2.75% (inactive)
Cc1cc(-c2nnc3n2CCCCCCC3)c(C)n1-c1ccccc1 | 3.25% (inactive)
Cc1cc2[nH]c3c(=O)n(Cc4ccccc4F)ncc3c2s1 | -0.798% (inactive)
O=c1c2[nH]c3ccsc3c2cnn1Cc1ccccc1F | 1.08% (inactive)
O=S(=O)(NCCCCNS(=O)(=O)c1c(F)cccc1F)c1ccc2c(c1)OCCO2 | -5.32% (inactive)
Cc1cc2c(s1)c1cnn(Cc3ccc(Br)cc3)c(=O)c1n2C | -1.38% (inactive)
NC(=O)c1c(NC(=O)c2ccco2)sc2c1CCCC2 | -9.04% (inactive)
COc1nccc(-c2nc(Nc3ccc(F)c(F)c3)c3ccccc3n2)c1OC | 3.27% (inactive)
O=[S+]([O-])(/C=C/c1nc(Nc2cc(F)cc(F)c2)c2ncn(CC(F)F)c2n1)c1ccccc1 | 3.18% (inactive)
COc1cccc(-c2nc(SC)nc3sc(C(=O)NC(C)(C)C)c(N)c23)c1 | -3.91% (inactive)
Cc1cnc(-c2ccccc2C(C)O)nc1NCc1ccc(-c2cccnc2)cc1 (configuration not stated) | -11.9% (inactive)
